In PubChem BioAssay (NCI) one finds growth data, which are given here for nine compounds.

Structures are written as SMILES. About 83,000 compounds went through this panel and 20% of them were active in at least one assay; those are over-represented in the sample as a whole.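 48-hour exposure, single concentration, 96-well plates; percent growth endpoint where 0 means no net growth. Active: below 10.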 A number with no mark means an inactive call. Calls of active or inactive are those of the source.

Test systems include RPMI-8226 leukemia; OVCAR-8 ovarian; OVCAR-5 ovarian; OVCAR-4 ovarian; SK-OV-3 ovarian; IGROV1 ovarian; OVCAR-3 ovarian; HS 578T breast; NCI/ADR-RES ovarian; T-47D breast; BT-549 breast; MDA-MB-435 melanoma; SW-620 colon; MCF7 breast; HCT-116 colon; HCC-2998 colon; KM12 colon.
Holding throughout (test): NCI-60 one-dose screen, 48 h (100 = growth as untreated, 0 = no growth, -100 = all killed)
Conditions in all cases: 10 µM unless noted

Turning to `COc1ccc(-c2cc(-c3cc(OC)c(OC)c(OC)c3)nc(N3CCOCC3)c2C#N)cc1`, the growth with RPMI-8226 leukemia was 63.7%; in the assay on OVCAR-8 ovarian, 78.9%; in the assay with OVCAR-5 ovarian it was 78.4%; with OVCAR-4 ovarian, 85.8%; in the assay on SK-OV-3 ovarian it was 98.2%; in the assay on IGROV1 ovarian it was 77.6%. The growth is 82.9% with OVCAR-3 ovarian; 67.5% with HS 578T breast; 29.9% in the assay on NCI/ADR-RES ovarian; 46.7% with T-47D breast; 128% with BT-549 breast; 74.5% with MDA-MB-435 melanoma. The growth in the assay with SW-620 colon was 67.3%; with MCF7 breast, 74.4%; in the assay on HCT-116 colon, 72.1%; with HCC-2998 colon it was 35%; with KM12 colon it was 71.9%.

Consider `Cc1nc(/N=C(\N)NC(=O)Nc2cccc(Cl)c2)sc1C`, for which the growth with RPMI-8226 leukemia was 77%; in the assay on OVCAR-8 ovarian, 94.5%; in the assay with OVCAR-5 ovarian it was 96.3%; in the assay with OVCAR-4 ovarian, 99.3%; with SK-OV-3 ovarian, 87.7%; with IGROV1 ovarian, 63.1%. Also, the growth in the assay on OVCAR-3 ovarian was 81.5%; with HS 578T breast it was 68.8%; in the assay with NCI/ADR-RES ovarian, 42.3%; with T-47D breast, 73.5%; in the assay with BT-549 breast, 71.7%; in the assay on MDA-MB-435 melanoma, -13.5% (active). For the same compound, the growth in the assay with SW-620 colon was 38.2%; in the assay on MCF7 breast it was 35.9%; with HCT-116 colon, 66.4%; in the assay with HCC-2998 colon, 78.2%; in the assay with KM12 colon it was 41.6%.

For the compound `Cc1cc2nc3ccc(N=Nc4ccc(N(C)C)cc4)cc3n(-c3ccccc3)c-2cc1=N`, the growth in the assay with RPMI-8226 leukemia is -63.5% (active); in the assay with OVCAR-8 ovarian, -22% (active); in the assay with OVCAR-5 ovarian, -78.5% (active); in the assay on OVCAR-4 ovarian, -93.2% (active); in the assay with SK-OV-3 ovarian it was -78% (active); with IGROV1 ovarian, -88.8% (active). Moreover, the growth in the assay with OVCAR-3 ovarian was -85% (active); with HS 578T breast, -25.3% (active); in the assay on NCI/ADR-RES ovarian, 4.97% (active); in the assay with T-47D breast it was -57.2% (active); with BT-549 breast, -82.2% (active); in the assay on MDA-MB-435 melanoma, -97.5% (active). In addition, the growth in the assay on SW-620 colon is -88.9% (active); in the assay on MCF7 breast it was -65.1% (active); in the assay on HCT-116 colon, -60.2% (active); in the assay with HCC-2998 colon it was -81.8% (active); in the assay with KM12 colon, -91.2% (active).

`O=C(/C=C/c1sc(Cl)nc1Cl)c1ccccc1`: the growth is 14% in the assay with RPMI-8226 leukemia; 93.5% with OVCAR-8 ovarian; 99.5% with OVCAR-5 ovarian; 108% in the assay with OVCAR-4 ovarian; 103% with SK-OV-3 ovarian; 91.9% with IGROV1 ovarian. Also, the growth was 46% with OVCAR-3 ovarian; 103% in the assay on HS 578T breast; 101% with NCI/ADR-RES ovarian; 98.3% in the assay on T-47D breast; 107% in the assay on BT-549 breast; 99.4% in the assay on MDA-MB-435 melanoma. The growth in the assay with SW-620 colon was 33%; in the assay on MCF7 breast, 32.8%; in the assay with HCT-116 colon, 34%; in the assay with HCC-2998 colon, 49.3%; in the assay on KM12 colon, 85.7%.

Regarding `OC(COc1ccccc1Cl)CN1CCN(c2cccc(Cl)c2)CC1` (stereo not drawn), the growth is 115% in the assay on RPMI-8226 leukemia; 91.9% in the assay with OVCAR-8 ovarian; 97.8% in the assay with OVCAR-5 ovarian; 110% with OVCAR-4 ovarian; 109% in the assay on SK-OV-3 ovarian; 122% in the assay with IGROV1 ovarian. The growth with OVCAR-3 ovarian was 113%; in the assay with HS 578T breast it was 112%; in the assay on NCI/ADR-RES ovarian, 113%; in the assay on T-47D breast it was 109%; with BT-549 breast, 95.5%; with MDA-MB-435 melanoma, 109%. The growth in the assay with SW-620 colon is 110%; in the assay on MCF7 breast, 93.8%; in the assay with HCT-116 colon it was 98.3%; in the assay with HCC-2998 colon it was 114%; with KM12 colon it was 104%.

Regarding `COc1ccc2c(c1)c(-c1ccc(-c3cn(C)c4ccc(OC)cc34)o1)cn2C`, the growth with RPMI-8226 leukemia is 25.5%; with OVCAR-8 ovarian, 39.4%; in the assay with OVCAR-5 ovarian it was 36.8%; in the assay with OVCAR-4 ovarian, -42.3% (active); in the assay on SK-OV-3 ovarian, 93.4%; in the assay on IGROV1 ovarian, 70.2%. The growth with OVCAR-3 ovarian was 23.2%; with HS 578T breast, -31.2% (active); with NCI/ADR-RES ovarian it was 38.7%; with T-47D breast it was -14% (active); with BT-549 breast, 1.95% (active); in the assay with MDA-MB-435 melanoma, 89.5%. The growth in the assay on SW-620 colon was 38%; in the assay with MCF7 breast, 65.4%; in the assay with HCT-116 colon, 68.6%; in the assay with HCC-2998 colon it was 30.1%; in the assay with KM12 colon, 22.7%.

Consider `COc1cc(/C=C/C(=O)/C=C/c2cc(OC)c3c(c2OC)OCO3)c(OC)c2c1OCO2`, for which the growth in the assay on RPMI-8226 leukemia was 15.7%; in the assay on OVCAR-8 ovarian, 2.45% (active); with OVCAR-5 ovarian, 81.8%; in the assay with OVCAR-4 ovarian, 32%; with SK-OV-3 ovarian it was 78.2%; in the assay with IGROV1 ovarian it was 29.8%. The growth in the assay on OVCAR-3 ovarian is 0.304% (active); in the assay with HS 578T breast, 63.8%; with NCI/ADR-RES ovarian, 28.3%; in the assay on T-47D breast it was 31%; in the assay on BT-549 breast, 31.4%; in the assay with MDA-MB-435 melanoma, 11.5%. For the same compound, the growth was 17.8% in the assay with SW-620 colon; 19.1% in the assay with MCF7 breast; 2.58% (active) in the assay with HCT-116 colon; 107% with HCC-2998 colon; 37% in the assay with KM12 colon.

As to `Nc1nc(Cl)cc(=O)n1Cc1ccccc1`, the growth was 100% in the assay on RPMI-8226 leukemia; 92.1% with OVCAR-8 ovarian; 91% in the assay on OVCAR-5 ovarian; 97.1% in the assay with OVCAR-4 ovarian; 103% with SK-OV-3 ovarian; 115% with IGROV1 ovarian. Also, the growth in the assay with OVCAR-3 ovarian was 103%; in the assay with HS 578T breast it was 135%; in the assay on NCI/ADR-RES ovarian, 91.9%; in the assay with T-47D breast it was 83.4%; in the assay on BT-549 breast it was 102%; in the assay on MDA-MB-435 melanoma it was 92.6%. Besides, the growth in the assay on SW-620 colon was 105%; in the assay on MCF7 breast it was 98.1%; in the assay with HCT-116 colon, 95.2%; in the assay with HCC-2998 colon it was 89.4%; in the assay on KM12 colon, 101%.

Regarding `O=c1ccc(N=Nc2ccc([N+](=O)[O-])cc2)ccc1O`, the growth was 22.4% with RPMI-8226 leukemia; 9.9% (active) in the assay with OVCAR-8 ovarian; 48.5% in the assay with OVCAR-5 ovarian; 29.6% in the assay with OVCAR-4 ovarian; 78.6% in the assay with SK-OV-3 ovarian; 21.4% in the assay on IGROV1 ovarian. Further, the growth in the assay on OVCAR-3 ovarian is 8.96% (active); with HS 578T breast, 34.8%; in the assay on NCI/ADR-RES ovarian it was -1.1% (active); in the assay on T-47D breast, 16.8%; with BT-549 breast it was 97.3%; in the assay with MDA-MB-435 melanoma, 21.8%. Moreover, the growth in the assay on SW-620 colon was 15.4%; in the assay on MCF7 breast, 7.16% (active); with HCT-116 colon, 32.3%; in the assay on HCC-2998 colon, 22.3%; in the assay on KM12 colon it was 16.7%.
